# From PubChem BioAssay AID588549 (Broad Institute, 2011)
# Out of some 360,000 compounds screened, about 780 (0.22%) were called active. The full list was thinned out, with actives kept by preference. Values without a mark were called inactive. Rule as the data show it: active = inhibition above about 8.5% (passing the limit was not always enough); inconclusive = no clear call, values can overlap the other calls.
# Tested on: Mycobacterium tuberculosis FadD28 fatty-acid-AMP ligase
# Assay: inhibitors of FadD28 bisubstrate probe binding, primary screen, biochemical, fluorescence polarization, single point (AID 588549)
# Conditions: at 12.5 µM, hits give high values
row,SMILES,inhibition
1,Cc1ccc(NC(=O)CN2C(=O)NC(C)(c3ccc(Cl)cc3)C2=O)c(Br)c1 (stereo unspecified),-1.17%
2,Cc1nnc(CN(C)Cc2cn[nH]c2-c2ccc(-c3ccccc3)cc2)o1,-1.34%
3,CCCCN=C1N/C(=C\c2ccco2)C(=O)N1c1ccccc1,-0.549%
4,COc1cc(/C=C2/C(=O)NN(c3cccc(Cl)c3)C2=O)cc(Br)c1O,14.2% (active)
5,C=CCN(CC=C)CCOc1ccccc1[N+](=O)[O-],0.271%
6,CSC1=NC2(C)CCCCC2C12C=CC(=O)C=C2 (stereo unspecified),-1.74%
7,CCc1ccc(-c2cc(C)no2)cc1S(=O)(=O)NCCc1ccc(S(N)(=O)=O)cc1,-1.2%
8,C[C@H]([C@@H](O)[C@@H](O)[C@@H](C)C(C)(C)C)[C@H]1CC[C@H]2C3CC[C@H]4C[C@H](OS(=O)(=O)O)[C@@H](OS(=O)(=O)O)C[C@]4(C)[C@H]3CC[C@]12C (stereo partly specified),-4.53%
9,Cc1ccccc1-c1csc(C(O)c2cccc(Cl)c2)n1 (stereo unspecified),-5.7%
10,COCCCNC(NC(=O)c1ccc(OC)cc1)C(Cl)(Cl)Cl (stereo unspecified),-3.52%
11,CC(Nc1ccccc1)c1cccnc1 (stereo unspecified),-4.94%
12,CCOC(=O)C(CC)/C(C)=N\NC(=O)c1cccc(C)c1 (stereo unspecified),-0.964%
13,COc1cccc2c(C)c(C(=O)O)[nH]c12,15.1% (active)
14,O=C(OCC(=O)N1CCN(c2ccccc2)CC1)c1ccc([N+](=O)[O-])s1,0.124%
15,CCC(C)C(CO)NC(=O)/C=C/[C@H]1O[C@@H](n2cnc3c(NC(=O)c4ccccc4)ncnc32)[C@H](O)[C@@H]1O (stereo partly specified),-0.392%
16,Cc1cccc(C)c1NC(=O)CS(=O)CC(=O)N1CCN(c2ccccc2)CC1 (stereo unspecified),0.692%
17,O=C(Nc1cccc(-c2cccc(Cl)c2)c1)C1CCN(C2CCC2)CC1,-25.6%
18,COCCNC(=O)CCCn1c(=O)c2ccccc2n(Cc2cccc([N+](=O)[O-])c2)c1=O,-2.03%
19,COc1cccc(N2C(=O)NC(=O)/C(=C\c3ccc([N+](=O)[O-])s3)C2=O)c1,16.4% (active)

row,SMILES,inhibition
1,COc1ccc(Cl)cc1NC(=O)CN(C)C(=O)c1cn(-c2ccccc2)nc1-c1cccs1,-1.26%
2,O=S(=O)(c1ccc(SCc2ccc(Br)cc2)nc1)N1CCOCC1,-1.66%
3,Cc1ccc(N2CCN(S(=O)(=O)c3ccc(F)cc3)CC2)c(C)c1,-3.77%
4,CCOc1ccc(CCNC(=O)CN2C(=O)NC3(CCc4ccccc43)C2=O)cc1OCC (stereo unspecified),-4.62%
5,COc1ccccc1NC(=O)CSc1nnc(Cn2nnc(-c3ccccc3)n2)n1-c1ccccc1,-2.49%
6,CC1CC(C)CN(C(=O)COC(=O)c2ccc3ncsc3c2)C1 (stereo unspecified),-1.75%
7,O=C(O)c1ccc(N/N=C/c2ccc3ncccc3c2)cc1,-1.11%
8,O=C1Nc2cc(Cl)c(Cl)cc2N(O)N1c1cc(Cl)cc(Cl)c1,-1.95%
9,N#C/C(=C/c1ccc(N2CCCCC2)o1)C(=O)NCCc1c[nH]c2ccccc12,-1.59%
10,O=C(O)c1ccc(N/N=C/c2cn(-c3ccccc3)nc2-c2cccs2)cc1,23.7% (active)
11,Nc1ncc(CN2CCCC(C(=O)Nc3ccc(-c4ccco4)cc3)C2)cn1 (stereo unspecified),-5.68%
12,C=CCSc1ccc(S(=O)(=O)N2CCN(C)CC2)cn1,-0.339%
13,COc1cc2c(C(=O)O)c(C)n(C)c2c2ccccc12,2.25%
14,CCCCN1C(=O)C(CC(=O)NCc2cccs2)CC(C(=O)N2CCOCC2)=C1C (stereo unspecified),-1.02%
15,CO[C@@H]1[C@@H](OC(N)=O)[C@@H](O)C(Oc2ccc3c(O)c(NC(=O)c4ccc(O)c(CC=C(C)C)c4)c(=O)oc3c2C)OC1(C)C (stereo partly specified),-2.46%
16,CCC(C)(C)c1ccc(Oc2ccc(NC(=O)COC(=O)C3=COCCO3)cc2)cc1,-2.88%
17,COc1ccc(C(=O)NCc2ccc(Cl)cc2)cc1S(=O)(=O)N1CCCC1,39.8% (active)
18,CC(C)CCN1NC2(CCC(C)CC2)NC1=S (stereo unspecified),-3.86%
19,Cc1ccc(S(=O)(=O)N(C)C)cc1NC(=O)COC(=O)c1c(C)noc1C,-3.04%

row,SMILES,inhibition
1,Cc1c(C(=O)CN2CCOCC2)[nH]c2ccccc12,-2.15%
2,CCC(CC)c1nnc(NC(=O)c2nn(C)c(=O)c3ccccc23)s1,-1.39%
3,COc1ccc(C(CNC(=O)c2cccc(S(=O)(=O)Nc3ccccc3Cl)c2)N2CCOCC2)cc1 (stereo unspecified),0.098%
4,CCCn1c(=S)[nH]c2ccc(C(F)(F)F)cc21,-2.34%
5,O=C(Nc1c2c(nn1-c1ccccc1)CS(=O)(=O)C2)C1CCCC1,-0.538%
6,Cc1cc(OCC(=O)N2CCN(c3ncccn3)CC2)ccc1Cl,-3.44%
7,CC[C@]1(C(=O)OC)[C@H]2C(=O)N(Cc3ccccc3)C(=O)[C@H]2[C@H]2CN=C(SCc3ccc(C#N)cc3)N21,-7.96%
8,O=C(Nc1ccc(N2CCOCC2)c(Cl)c1)c1ccc(S(=O)(=O)N2CCOCC2)cc1,-1.1%
9,Cc1ccc(/C([O-])=C(/C(=S)NCc2ccco2)[n+]2ccccc2)cc1[N+](=O)[O-],1.32%
10,COC(=O)c1ccc(CSc2nnc(NC(C)C)s2)cc1,-3.65%
11,CN(CC#CCC(c1ccccc1)c1ccccc1)C(C)(C)C,-4.42%
12,COc1ccccc1C(=O)NC(=S)NC12CC3CC(CC(C3)C1)C2,-0.832%
13,COc1cccc2c1C(=O)c1c(O)c3c(c(O)c1C2=O)CC(O)(C(C)=NNC(=O)c1ccc(Cl)c(Cl)c1)CC3OC1CC(N)C(O)C(C)O1 (stereo unspecified),59.5% (active)
14,OC(CNC1CCCC1)COc1ccc(F)cc1 (stereo unspecified),-4.58%
15,O=C1c2ccccc2C(=O)N1c1ccccc1S(=O)C(F)(F)F (stereo unspecified),-3.78%
16,COCCNC(=O)c1ccc2nc(Cc3ccc(OC)c(OC)c3)oc2c1,-2.89%
17,CC(C)CC(N=C1NC(C)(C)Cc2ccccc21)C(=O)O (stereo unspecified),-3.18%
18,Nc1cc(C(=O)N2CCN(c3ccccc3Cl)CC2)ccc1N1CC2CC(C1)c1cccc(=O)n1C2 (stereo unspecified),0.263%
